Laboratory results as given in PubChem BioAssay.
Unmarked numbers belong to inactive results. The rule behind the calls is not given here.

Biological target: L-lactate dehydrogenase (Plasmodium falciparum (isolate CDC / Honduras)) (UniProt Q27743)
Assay: PfLDH activity inhibition – cell lysate, 3D7 strain, counter-screen for P. falciparum growth inhibition project (AID 2304);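 note: 0% = vehicle and 100% = reference inhibitor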
Details: P. falciparum 3D7 crude extract, LDH APAD/NBT absorbance; at 2 µM; hits give high values

Sequence of L-lactate dehydrogenase (Plasmodium falciparum (isolate CDC / Honduras)) (Q27743 whole entry, looked up): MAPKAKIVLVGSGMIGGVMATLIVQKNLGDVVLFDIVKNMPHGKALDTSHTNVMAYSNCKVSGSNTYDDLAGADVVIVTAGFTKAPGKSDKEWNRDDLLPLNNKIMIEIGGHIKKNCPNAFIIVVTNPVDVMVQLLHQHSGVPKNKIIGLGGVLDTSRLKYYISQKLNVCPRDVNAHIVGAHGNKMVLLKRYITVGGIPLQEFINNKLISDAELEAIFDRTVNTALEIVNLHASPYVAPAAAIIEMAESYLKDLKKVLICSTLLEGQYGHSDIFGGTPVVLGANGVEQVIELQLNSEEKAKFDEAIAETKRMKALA

| SMILES | inhibition [%] |
| --- | --- |
| CC(C)N1CCN(C(CN2CCN(CCCOc3ccccc3-c3ccccc3)CC2)c2ccc(F)cc2)CC1 (centres undefined) | 5 |
| Cc1cc(OCCCN2CCC(NS(=O)(=O)c3cc(Br)c(Cl)s3)CC2)c2ccccc2n1 | 3 |
| Cc1nnsc1C(=O)Nc1ccc(-c2ccc(-c3nc4c(C)cccc4[nH]3)s2)cc1 | 2 |
| CN(C)CCCNc1ncnc2c1[nH]c1ccc(Cl)cc12 | 2 |
| Cc1cc(N)cc2[nH]c(-c3ccc(N)cc3)nc12 | -11 |
| O=C(Nc1cccc(CN2CCN(C(=O)c3cccc(F)c3)CC2)c1)c1cccs1 | 1 |
| OCCN1CCN(C(=S)Nc2ccccc2)CC1 | 2 |
| CC(=O)Oc1c(C2CCN(CCCCNC(=O)c3ccc(NC(=O)c4ccc(Cl)cc4)cc3)CC2)ccc2ccccc12 | -6 |
| CCOC(=O)c1c(CNc2ccncc2)n(C)c2cc(Br)c(OC(C)=O)cc12 | 5 |
| O=C(Nc1ccccc1N1CCOCC1)c1ncoc1-c1ccccc1C(F)(F)F | 7 |
| Cc1nc(-c2cccc(Nc3nccc(NCC(O)c4ccc(C(F)(F)F)cc4)n3)c2)cs1 (centres undefined) | 4 |
| OCc1c(Cl)cc(Cl)cc1CNCCCNc1nc2ccccc2[nH]1 | -2 |
| COC(=O)c1cccc(CNCc2cccc(-c3cccc(-c4nc5ccc(F)cc5[nH]4)c3)c2)c1 | 1 |
| CC(C)(C)c1ccc(OC(=O)c2ccc(NC(=O)N[C@@H](Cc3ccc(O)cc3)C(=O)NC3CCN(Cc4ccc(O)cc4)C3)cc2)cc1 (some centres undefined) | -3 |
